Assay results as given in PubChem BioAssay (NCATS).
Values joined by “and” are separate entries in the source; they are usually repeats but may differ in a detail not shown here. Identical values can stand only once. Unmarked numbers belong to inactive results. Records with an inconclusive call do not appear. Active and inactive are the calls of the source. Unless noted, the call rests on the fitted dose curve; in most records, active means well fitted curve in either direction with a large enough effect (not every such curve was filed as active); inconclusive means small, poorly fitted or top-dose-only effect, or another doubt; inactive means flat fitted curve, though single readings scatter.

Experiments:
[1] = AP1 Signaling Pathway (AID 357);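 further: ME-180 reporter cells stimulated with EGF at its EC50 level; on the % scale 0 is the no-effect control and ±100 the full control effect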
In short: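 Titration-series screen for positive or negative modulators of EC50 EGF-induced signaling in ME-180 cells carrying an AP-1-driven beta-lactamase reporter. After 5 hours at 37 degrees Celsius, CCF4 460nm/530nm emission ratio gave %Activity; AC50 values derived.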

[2] = Cell Viability - Jurkat (AID 426;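 active means dose-dependent loss of cell ATP signal giving a full or clear fitted curve, ranked by lower potency value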; further: potency means the concentration at half of the fitted maximal effect); details: qHTS
In short: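 Jurkat (clone E6-1, human T-cell leukemia) cells, 5000/well in complete medium, were exposed to compound for 40 hr at 37 °C. Viability was read as intracellular ATP by CellTiter-Glo luminescence; AC50 came from Hill fits of concentration-response data.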

[3] = Cell Viability - MRC5 (AID 434; calls by dose curve;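 further: potency means the concentration at half of the fitted maximal effect; potency reflects cytotoxicity seen as loss of intracellular ATP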); details: MRC5 lung fibroblast viability, qHTS
In short: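 qHTS cytotoxicity in human lung fibroblast MRC5 cells; 40 hr treatment, 37 °C; cellular ATP by luciferase luminescence; DMSO = 0%, 100 uM tamoxifen = 100% inhibition; Hill-fit AC50.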

[4] = molecular target: Cytochrome P450 1A2 (Homo sapiens) (UniProt P05177); assay: p450-cyp1a2 (AID 410; calls by dose curve; further: potency means the concentration at half of the fitted maximal effect;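 on activity change, negative = inhibition: -100% = full effect of reference inhibitor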)
In short: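 Human CYP1A2 (20nM) demethylated Luciferin-ME at its Km (100uM) in 100mM KPO4. After 10 min compound preincubation, NADPH regeneration ran the reaction 60 min at room temperature. Luciferin was read by luminescence, normalized to 57 uM furafylline.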

[5] = Cell Viability - BJ (AID 421; calls by dose curve;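 further: potency means the concentration at half of the fitted maximal effect; cells exposed to compound for 40 hours at 37 °C before readout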); details: BJ fibroblast viability, qHTS
In short: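 Quantitative HTS: ATP depletion in BJ cells after 40 hr compound exposure in complete culture medium, detected with CellTiter-Glo; AC50 from standard Hill fits.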

[6] = Cell Viability - Hek293 (AID 427;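 active means compounds whose dose-response curve shows a full or clear partial loss of cell viability, called from curve shape rather than a numeric limit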;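 further: potency means the concentration at half of the fitted maximal effect; cells exposed to compound for 40 hours at 37 °C before reading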); details: qHTS
In short: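 AC50 values derive from Hill-modelled concentration-response of ATP-based luminescence, normalized between DMSO-only and 100 uM tamoxifen controls. Cells were exposed in complete culture medium for 40 hr at 37 °C before detection.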

[7] = Cell Viability - HepG2 (AID 433; calls by dose curve;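 further: potency means the concentration at half of the fitted maximal effect; potency for ATP loss meaning cytotoxicity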); details: qHTS
Text: NIH Chemical Genomics Center [NCGC]
NIH Molecular Libraries Screening Centers Network [MLSCN]
National Institutes of Environmental Health Sciences [NIEHS]
National Toxicology Program [NTP]
We have developed a 1536-well cell-based assay for quantitative high throughput screening (qHTS) against a number of cell lines to determine in vitro cytotoxicity of small molecules. This particular assay uses the HepG2 cell line which is derived from hepatocellular carcinoma.
NCGC Assay Protocol Summary:
The CellTiter-Glo luminescent cell viability assay (Promega) is a homogeneous method to measure the number of viable cells in culture. The end point readout of this assay is based on quantitation of intracellular ATP, an indicator of metabolic activity, using the luciferase reaction. Luciferase catalyzes the oxidation of beetle Luciferin to oxyluciferin and light in the presence of ATP. The luminescent signal is proportional to amount of ATP present.
Using the CellTiter-Glo luminescent cell viability assay, the amount of cellular ATP was measured in the HepG2 cell line with complete culture medium following compound treatment for 40 hours. The assay was performed in opaque white Kalypsys 1536-well plates. In the screen, tamoxifen and doxorubicin were used as positive controls. Library compounds were measured for their ability to cause acute toxicity in the cell line, as reflected by a decrease in intracellular ATP levels, in a concentration-dependent manner. Data were normalized to the controls for basal activity (DMSO only) and 100% inhibition (100 uM tamoxifen). AC50 values were determined from concentration-response data modeled with the standard Hill equation.
qHTS protocol fo CellTiter Glo HepG2 cellular assay
[Step] [Parameter] [Value] [Description]
1. Reagent; 5 uL; 1500 HepG2 cells/well
2. Time; 5 hr; 37 °C incubation
4. Controls; 23 nL; Tamoxifen 0.34 uM to 100 uM & Doxorubicin 0.02 nM to 100 uM
5. Time; 40 hr; 37 °C incubation
6. Reagent; 5 uL; CellTiter Glo reagent
7. Time; 20 min; Room Temperature
8. Detection; Luminescence; Viewlux plate reader
Keywords: cell viability, cytotoxicity, HepG2 cell line, luminescence, NTPHTS, NTPHTS_NCGC, NIEHS, EPA, DSSTox, MLSMR, MLSCN, NIH Roadmap, qHTS, NCGC

[8] = Cell Viability - SK-N-SH (AID 435; calls by dose curve;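 further: potency means the concentration at half of the fitted maximal effect; compound exposure lasted 40 h at 37 °C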); details: SK-N-SH neuroblastoma cell viability qHTS
In short: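 Cells seeded at 1500 per well and incubated 5 hr at 37 °C. Compound added, then 40 hr at 37 °C. CellTiter-Glo added, 20 min at room temperature, luminescence read.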

[9] = NFAT Signaling Pathway (AID 444); details: Jurkat NFAT-bla M1, carbachol, beta-lactamase ratio, 5 h;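 further: carbachol stimulus at about its EC50 of 1 µM final; on the % scale 0 is the no-effect control and ±100 the full control effect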
In short: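 Read-out: CCF4 FRET ratio (460 nm/530 nm) after 1 h RT dye loading, used for %activity and AC50 from titration series. Cells: Jurkat NFAT-β-lactamase/M1 line, treated with compound plus 1 uM carbachol for 5 h, 37 °C.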

[10] = molecular target: Lysosomal acid glucosylceramidase (Homo sapiens) (UniProt P04062); assay: Glucocerebrosidase-p2 (AID 348; in the data active means potency below about 10 µM; further: potency means the concentration at half of the fitted maximal effect); details: purified GBA, blue fluorogenic substrate, 40 min
In short: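 Compounds titrated from 0.6 nM upwards against 0.2 nM enzyme in pH 5.9 citric acid/KH2PO4, taurocholate, tween-20; blue fluorogenic substrate 80 uM, 40 min room temperature, stopped and read Ex 365/Em 440 for AC50.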

Chain of Cytochrome P450 1A2 (Homo sapiens) (P05177 whole entry, looked up): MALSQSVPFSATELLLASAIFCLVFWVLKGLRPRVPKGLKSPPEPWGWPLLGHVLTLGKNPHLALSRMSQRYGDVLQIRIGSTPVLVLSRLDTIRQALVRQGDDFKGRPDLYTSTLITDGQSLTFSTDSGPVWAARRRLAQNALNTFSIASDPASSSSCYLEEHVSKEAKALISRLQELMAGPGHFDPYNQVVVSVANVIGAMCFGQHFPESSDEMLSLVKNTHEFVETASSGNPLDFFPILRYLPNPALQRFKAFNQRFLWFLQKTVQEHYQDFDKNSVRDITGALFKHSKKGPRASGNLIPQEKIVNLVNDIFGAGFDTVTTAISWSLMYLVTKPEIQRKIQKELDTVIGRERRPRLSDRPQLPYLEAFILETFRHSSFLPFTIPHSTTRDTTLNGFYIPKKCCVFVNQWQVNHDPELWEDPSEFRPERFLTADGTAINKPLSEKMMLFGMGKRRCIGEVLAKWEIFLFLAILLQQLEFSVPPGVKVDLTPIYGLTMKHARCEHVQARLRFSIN
Chain of Lysosomal acid glucosylceramidase (Homo sapiens) (P04062 whole entry, looked up): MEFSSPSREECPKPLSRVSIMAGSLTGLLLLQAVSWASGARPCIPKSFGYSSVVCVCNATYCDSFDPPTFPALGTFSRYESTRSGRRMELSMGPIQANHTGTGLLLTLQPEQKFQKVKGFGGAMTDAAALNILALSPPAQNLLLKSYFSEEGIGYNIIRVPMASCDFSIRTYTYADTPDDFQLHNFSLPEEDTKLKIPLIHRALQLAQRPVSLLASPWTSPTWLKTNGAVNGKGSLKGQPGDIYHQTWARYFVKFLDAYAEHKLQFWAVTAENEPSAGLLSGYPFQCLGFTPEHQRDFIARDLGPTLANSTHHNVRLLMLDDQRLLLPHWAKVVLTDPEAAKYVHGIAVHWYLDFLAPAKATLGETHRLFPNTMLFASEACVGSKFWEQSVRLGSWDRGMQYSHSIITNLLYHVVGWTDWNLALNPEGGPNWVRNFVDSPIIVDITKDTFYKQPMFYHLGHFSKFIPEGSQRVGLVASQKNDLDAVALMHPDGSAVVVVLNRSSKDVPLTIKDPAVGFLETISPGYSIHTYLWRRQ

## Clc1ccc(COC(Cn2ccnc2)c2ccc(Cl)cc2Cl)cc1 (stereo not given)
[1]
  outcome: inactive
[2]
  Potency: 81.7 µM (active)
[3]
  Potency: 95 µM

## c1ccc(C2CC2)c(OCC2=NCCN2)c1
[1]
  outcome: inactive
[4]
  Potency: 15.8 µM (active) and 25.1 µM (active)

## CNCC(O)c1ccc(O)cc1 (stereo not given)
[1]
  outcome: inactive
[5]
  Potency: > 92 µM
[2]
  Potency: > 92 µM
[6]
  Potency: > 92 µM
[7]
  Potency: > 92 µM
[3]
  Potency: > 92 µM
[8]
  Potency: > 92 µM
[9]; at 17.2 µM (top of the series)
  activity change, negative = inhibition: 19.4%

## Cc1ccc(S(=O)(=O)N[C@@H](CCCCN)C(=O)CCl)cc1
[1]
  outcome: inactive
[4]
  Potency: inactive
[9]; at 38 µM (top of the series)
  activity change, negative = inhibition: -22.6%

## Fc1ccc(C(OCCN2CCN(CCCc3ccccc3)CC2)c2ccc(F)cc2)cc1
[1]
  outcome: inactive

## Cc1cccc(C)c1NC1=NCCCS1
[1]
  outcome: inactive
[4]
  Potency: inactive
[9]; at 38 µM (top of the series)
  activity change, negative = inhibition: -14.8%

## NN=C(N)N
[1]
  outcome: inactive
[4]
  Potency: inactive
[9]; at 38 µM (top of the series)
  activity change, negative = inhibition: 2.99% and 1.19%

## c1ccc2c(c1)OCC(C1=NCCN1)O2 (stereo not given)
[1]
  outcome: inactive

## Oc1cccc2cccnc12
[10]
  Potency: > 11.4 µM
[4]
  activity change, negative = inhibition: -20% [at 11.4 µM]
[5]
  Potency: > 92 µM
[3]
  Potency: > 92 µM
[8]
  Potency: 24.4 µM (active) and 28.1 µM (active)
[9]; at 7.69 µM (top of the series)
  activity change, negative = inhibition: 3.84%

## Clc1cccc(N2CCNCC2)c1
[1]
  outcome: inactive
[4]
  Potency: 15.8 µM (active)
[9]; at 38 µM (top of the series)
  activity change, negative = inhibition: -4.86%

## NCC1(CC(=O)O)CCCCC1
[1]
  outcome: inactive
[4]
  Potency: inactive
[9]; at 17.2 µM (top of the series)
  activity change, negative = inhibition: -5.52% and 10.6%
[9]; at 38 µM (top of the series)
  activity change, negative = inhibition: 3.24%

## N[C@@H]1C[C@H]1c1ccccc1
[1]
  outcome: inactive
[4]
  Potency: 15.8 µM (active)
[9]; at 38 µM (top of the series)
  activity change, negative = inhibition: -3.2%

## N#CC(C#N)=Cc1ccc(O)c(O)c1
[1]
  outcome: inactive
[4]
  Potency: 15.8 µM (active) and 5.01 µM (active)
[9]; at 38 µM (top of the series)
  activity change, negative = inhibition: -13.6%

## O=P1(NCCCl)OCCCN1CCCl (stereo not given)
[1]
  outcome: inactive
[9]; at 17.2 µM (top of the series)
  activity change, negative = inhibition: -9.45%

## CN(C)[C@@H]1C(=O)C(C(N)=O)=C(O)[C@@]2(O)C(=O)C3=C(O)c4c(O)cccc4[C@@](C)(O)[C@H]3C[C@@H]12
[1]
  outcome: inactive

## COc1ccccc1N1CCNCC1
[1]
  outcome: inactive
[4]
  Potency: inactive
[9]; at 38 µM (top of the series)
  activity change, negative = inhibition: -22.1%

## Nc1ccncc1
[1]
  outcome: inactive
[4]
  Potency: inactive
[9]; at 38 µM (top of the series)
  activity change, negative = inhibition: -3.97%

## O=c1[nH]c2ccccc2n1CCCN1CCC(n2c(=O)[nH]c3cc(Cl)ccc32)CC1
[10]
  Potency: > 11.4 µM
[1]
  outcome: inactive
[9]; at 7.69 µM (top of the series)
  activity change, negative = inhibition: -18.5%
[9]; at 17.2 µM (top of the series)
  activity change, negative = inhibition: -16.6% and -16.4%
[9]; at 38 µM (top of the series)
  activity change, negative = inhibition: -15.8%

## CCCN1CCC[C@@H]2Cc3[nH]ncc3C[C@H]21
[1]
  outcome: inactive
[4]
  Potency: inactive
[9]; at 17.2 µM (top of the series)
  activity change, negative = inhibition: 24.4%
[9]; at 38 µM (top of the series)
  activity change, negative = inhibition: 7.41% and -8.14%

## CCCN1CCC[C@@H]2Cc3nc(N)ncc3C[C@H]21
[1]
  outcome: inactive
[4]
  Potency: inactive
[9]; at 38 µM (top of the series)
  activity change, negative = inhibition: -3.63%

## CC(=O)[C@H]1CC[C@H]2[C@@H]3CC[C@H]4C[C@H](O)CC[C@]4(C)[C@H]3C(=O)C[C@]12C
[1]
  outcome: inactive
[9]; at 17.2 µM (top of the series)
  activity change, negative = inhibition: -29.1%

## O=[N+]([O-])c1cc([As](=O)(O)O)ccc1O
[1]
  outcome: inactive
[4]
  Potency: inactive
[9]; at 17.2 µM (top of the series)
  activity change, negative = inhibition: -8.47%

## CC(CCc1ccccc1)NC(C)C(O)c1ccc(O)cc1 (stereo not given)
[1]
  outcome: inactive
